Shown are actives, neighbours in structure and some others; about 9.3% of the full set was active somewhere.
Rab9 prom act – activators of Rab9 promoter | Huh7 Rab9 promoter-luciferase reporter, luminescence, 24 h | Potency, µM (top dose mostly 9.22 µM), without a hit: at the highest dose activation, negative = inhibition, actives largely listed as activators | 320,000 tested, 2.8% active | AID 485297; note: % of control where 0% means no effect; nearly all actives have a fitted effect of over 60% in size
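Using Huh7 cells stably transfected with Rab9 promoter–luciferase, compounds were incubated 24 h at 37 °C, 5% CO2; luciferase luminescence was read 10 min after reagent addition.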
FLuc modulator – counter-screen for miR-21 project: firefly luciferase inhibitors or activators; P08659; purified FLuc, Km substrates, luminescence inhibition; Potency, µM (titrated, usually from 57.5 µM), without a hit: at the highest dose activity change, negative = inhibition, hits mostly inhibitors; 360,000 tested, 6.9% active; AID 588342;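 note: plate controls were vehicle for no effect and reference inhibitor for full effect; nearly all actives have a fitted effect of over 55% in size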
Target sequence (P08659 whole entry, looked up): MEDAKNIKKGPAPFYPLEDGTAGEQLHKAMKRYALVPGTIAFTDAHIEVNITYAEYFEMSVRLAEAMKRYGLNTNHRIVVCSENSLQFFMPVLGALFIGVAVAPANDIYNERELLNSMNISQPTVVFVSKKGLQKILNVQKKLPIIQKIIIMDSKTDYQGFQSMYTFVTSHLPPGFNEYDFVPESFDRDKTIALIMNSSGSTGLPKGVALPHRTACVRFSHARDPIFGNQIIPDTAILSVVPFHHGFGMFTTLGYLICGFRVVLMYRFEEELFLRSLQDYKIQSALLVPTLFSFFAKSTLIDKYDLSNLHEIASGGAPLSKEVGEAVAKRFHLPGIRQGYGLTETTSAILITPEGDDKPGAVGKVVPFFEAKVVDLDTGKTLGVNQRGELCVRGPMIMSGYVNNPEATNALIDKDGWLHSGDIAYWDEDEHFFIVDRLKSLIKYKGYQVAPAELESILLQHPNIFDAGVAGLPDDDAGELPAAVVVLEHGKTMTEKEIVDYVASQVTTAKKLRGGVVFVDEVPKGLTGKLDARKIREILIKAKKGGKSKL
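Purified P. pyralis luciferase, 10 nM final, with Km-level 10 uM D-luciferin and 10 uM ATP in 50 mM Tris acetate pH 7.5, 10 mM Mg acetate, 0.01% Tween-20, 0.05% BSA; 6-point qHTS titration about 60 µM downward; luminescence read.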
ELG1 genotox – induces genotoxicity in HEK293T cells with luciferase-tagged ELG1; Potency, µM (top dose mostly 46 µM), for the others: at the top dose activity change, positive = activation, usual class: activators; 330,000 tested, 1.3% active; HEK293T ELG1-luciferase reporter, luminescence, 16 h; note: % of control where 0% means no effect; nearly all actives have a fitted effect of over 60% in size
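Cells (2,000/well) expressing the ELG1-luciferase fusion are dosed by pin tool and kept 16 hr at 37 °C, 5% CO2. Signal comes from ONE-Glo luciferase reagent after 30 min at room temperature.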
SMN2 splice enh – enhancers of SMN2 splice variant expression; AID 1458; Potency, µM (highest dose often 46.1 µM), inactives show top-dose activity change, positive = activation, actives largely listed as activators; HEK293 SMN2-luciferase splicing reporter, luminescence, 30-36 h; 210,000 tested, 2.8% active; note: % of control where 0% means no effect; nearly all actives have a fitted effect of over 55% in size
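qHTS luciferase splicing reporter: luminescence rises when SMN2 exon 7 is included in transfected HEK293 cells. Compound exposure lasted 30-36 h at 37C, with 4.5 mM final sodium butyrate as control, followed by a ONE-Glo read.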
ELG1 DNA repair – inhibitors of ELG1-dependent DNA repair in HEK293T cells. HEK293T ELG1-luciferase reporter, luminescence, 16 h; DNA damage induced by 5-fluorouridine. Potency, µM (titrated, usually from 46.1 µM), for the others: at the top dose activity change, negative = inhibition, actives largely listed as inhibitors. 330,000 tested, 2.3% active; note: % is set by controls: 0 for no effect and ±100 for the full control effect; nearly all actives have a fitted effect of over 55% in size
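DMSO vehicle served as the neutral condition. Each well held 2,000 cells given 5-fluorouridine plus compound; after 16 hr at 37 °C/5% CO2, ONE-Glo was added and luciferase measured 30 min later.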
NPC1 prom act – activators of NPC1 promoter; Huh7 NPC1 promoter luciferase reporter, 24 h; Potency, µM (highest dose often 9.22 µM), without a hit: at the highest dose activation, actives largely listed as activators; 320,000 tested, 2.4% active; AID 485313; note: % of control where 0% means no effect; nearly all actives have a fitted effect of over 60% in size
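Cells: Huh7 expressing luciferase under the NPC1 promoter, 1500/well. Seeded 2 h, compound added, incubated 24 h at 37 °C. Luciferase reagent, 10 min ambient, then luminescence.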
* = called active by the depositor; ? = inconclusive; . = not tested or not shown; [ ] = remark or other dose. Calls come from the whole dose curve; as a rule, active = well fitted curve in the direction sought with a large enough effect; inconclusive = small, poorly fitted or top-dose-only effect, or another doubt; inactive = no such curve, though single readings can be large; an effect the other way counts as inactive or inconclusive. Potency is the fitted concentration of half-maximal effect.

SMILES	Rab9 prom act	FLuc modulator	ELG1 genotox	SMN2 splice enh	ELG1 DNA repair	NPC1 prom act
Nc1ncnc(N)c1N=Nc1ccccc1	0.5%	-6.1%	-14.4%	.	-1.4%	19.8%
Cc1ccc(S(=O)(=O)N(C)C)cc1NC(=S)N1CCN(Cc2ccc3c(c2)OCO3)CC1	-13.5%	-0.9%	-9.4%	-70.5%	8.2µM*	-20.6%
CC(C)(C)OC(=O)C[C@H]1C/C=C\C[C@@H](CC(=O)N[C@@H](CO)Cc2ccccc2)C(=O)NCCOC1=O	.	.	0.0%	.	18.1%	.
COc1ccc(OC)c(/C=C2\SC(N3CCCCC3)=NC2=O)c1	-5.0%	19µM*	-0.3%	.	?	21.2%
COc1ccc(/C=N/NC(=O)c2cccnc2)cc1CSc1nc2ccccc2s1	-17.0%	?	5.7%	-16.6%	7.31µM*	-20.3%
NS(=O)(=O)c1ccc2nc(NC(=O)c3ccc4ncsc4c3)sc2c1	20.7%	2.39µM*	8.0%	.	15.1%	21.6%
Cc1ccc(N(CC(=O)N2CCN(c3ccccc3F)CC2)S(=O)(=O)c2c(C)noc2C)cc1	-11.0%	-0.2%	-0.2%	-11.9%	4.9%	-0.8%
COc1cc(C)c(Cl)cc1S(=O)(=O)N1CCSC1	-1.1%	-3.4%	0.3%	.	-7.6%	-6.5%
COc1ccc(-c2cc(C(=O)Nc3ccc(C(N)=O)cc3)c3ccccc3n2)cc1OC	25.4%	3.38µM*	-1.0%	?	?	10.3%
CCCCn1cnc2sc(-c3ccccc3)cc2c1=O	1.58µM*	5.36µM*	?	24.4%	?	1.41µM*
O=C(Nc1cccc(S(=O)(=O)C(F)F)c1)c1ccc(S(=O)(=O)N2CCCCC2)cc1	-2.6%	-1.6%	-8.7%	-27.4%	13µM*	-5.0%
CN(C)C(=O)c1ccc(-c2cc(C(F)(F)F)nn2C)s1	?	15.1µM*	?	.	?	3.55µM*
CCCc1nc2ccc(NC(=O)c3ccco3)cc2c(=O)n1Cc1ccccc1Cl	2.7%	7.7%	-0.4%	-9.2%	18.4µM*	-2.2%
Nc1nnc(SCCOc2cccc(Br)c2)s1	14.4%	?	8.9%	-2.3%	?	12.5%
COc1ccc([C@H]2CC(=O)C=C(c3cc(F)ccc3F)C2)cc1OC	-5.4%	0.9%	-1.1%	.	?	-1.2%
O=C(/C=C/c1cccs1)Nc1nncs1	?	16.9µM*	8.2%	.	?	?
CC(=O)Nc1cccc(OCCCNC(=O)c2cccc3ccccc23)c1	3.7%	?	-1.7%	.	-5.9%	13.9%
C/C(=N\NC(=O)c1ccc(Cl)cc1)c1cccnc1	?	16.9µM*	?	.	?	?
CC(=O)Nc1cccc(NC(=O)C(=O)Nc2ccc3c(c2)N(C(=O)C2CC2)CCC3)c1	?	9.53µM*	-0.4%	.	?	27.8%
CC(=O)c1cccc(NC(=S)NC(=O)c2cccc(C)c2)c1	3.16µM*	4.26µM*	?	15.8µM*	?	?
CCOC(=O)c1c(N)sc(C(N)=O)c1C	1.3%	-13.7%	2.9%	11.6%	7.1%	10.3%
COc1ccc(Cc2noc(-c3ccc(OC)c(OC)c3)n2)cc1OC	-5.3%	-6.5%	-3.0%	-32.5%	20.6µM*	0.5%
O=C(OCC(=O)N1CCc2ccccc21)c1ccccc1[N+](=O)[O-]	0.631µM*	0.151µM*	?	.	?	0.794µM*
CS(=O)(=O)C1=NSC2=NC(=O)/C(=C\c3ccc(OS(=O)(=O)c4ccccc4)cc3)C(=N)N21	-2.3%	-10.5%	2.7%	.	?	0.0%
CC1Cc2cc(S(=O)(=O)N3CCC(C(N)=O)CC3)ccc2N1C(=O)C1CC1 (configuration not stated)	-2.6%	0.5%	0.0%[9.26 µM]	.	-0.7%	-2.4%
SMILES	Rab9 prom act	FLuc modulator	ELG1 genotox	SMN2 splice enh	ELG1 DNA repair	NPC1 prom act
Cc1cc(C)cc(Oc2ccc(NC(=O)C3CC=CCC3C(=O)O)cc2)c1 (configuration not stated)	0.0%	?	-5.9%	-4.0%	-7.6%	1.6%
Nc1ccccc1SCc1ccccc1Cl	-3.0%	?	5.9%	.	1.3%	-4.6%
O=C(/C=C/c1ccccc1)NNC1=NS(=O)(=O)c2ccccc21	10.0%	23.9µM*	1.6%	.	15.1%	-1.6%
C[C@]12CC(O)C3C(CCC4=CC(=O)CC[C@@]43C)C1CCC2c1csc(-c2ccccc2)n1 (some centres not stated)	-15.1%	-3.1%	-3.4%	.	?	-6.0%
CCOc1ccc(-n2c(SCC(=O)Nc3cccc(Cl)c3)nc3c(oc4ccccc43)c2=O)cc1	.	-1.6%	.	-6.3%	.	.
Fc1ccc(-c2csc(N3CCC(c4ccccc4)C3)n2)cc1 (configuration not stated)	3.55µM*	2.39µM*	17.3%	?	?	3.16µM*
O=C(O)c1cc(=O)[nH]c(SCc2ccccc2)n1	.	.	.	1.7%[9.22 µM]	.	.
Cc1ccc(-c2noc(-c3ccccc3C(=O)N3CCN(C)CC3)n2)cc1	14.9%	?	?	-4.0%	?	0.2%
Cc1onc(-c2ccccc2)c1C(=O)OCC(=O)Nc1cccc(Cl)c1	-1.6%	0.6%	-9.0%	.	13µM*	0.5%
Cc1ccccc1N1CCN(c2ccc(NC(=O)C3CCCCC3C(=O)O)cc2)CC1 (configuration not stated)	0.6%	10.7µM*	0.5%	-18.7%	?	-0.5%
COc1cc2c(-c3ccc(O)cc3)nc3c(c(C)nn3-c3ccccc3)c2cc1OC	-11.6%	1.5%	2.3%	-46.0%	9.2µM*	-11.1%
Cc1ccc(-c2nc(-c3ccncc3)no2)cc1C	0.562µM*	0.757µM*	2.31µM*	.	?	0.708µM*
O=C(O)c1ccc(S(=O)(=O)NC2CCCCCC2)cc1	0.7%	0.4%	1.4%	.	16.5%	-0.1%
CC(/C=N/NC(=O)NC1CCCCC1)=C\c1ccccc1	17.6%	?	10.5%	24.0%	5.7%	13.7%
CCN(CC)c1ccc2cc(C(C)=O)c(=O)oc2c1	19.8%	?	?	3.8%	?	0.9%
CCC(=O)N1CCc2cc(Br)cc(S(=O)(=O)N3CCCC(C(=O)NCc4ccc(C)cc4)C3)c21 (configuration not stated)	.	5.1%	.	-1.6%	.	.
Cc1ccc(C)c(N(C)C(=O)c2ccc3c(=O)n4c(nc3c2)CCCCC4)c1	-4.8%	2.6%	-5.1%	.	-21.0%	-6.6%
COc1ccc(-c2cc(C(=O)Nc3cccnc3)c3ccccc3n2)cc1OC	-0.1%	10.7µM*	-18.0%	.	?	0.0%
Cc1cccc(C#Cc2ccccc2)n1	5.01µM*	6.01µM*	8.2µM*	12.6µM*	?	5.8µM*
O=C(O)c1ccc(N/N=C/C2=Cc3ccccc3OC2)cc1	1µM*	0.953µM*	?	.	?	0.631µM*
